Data on 31 compounds can be found in PubChem BioAssay AID720706 (Broad Institute, 2013).

Hit rate of the full screen: of about 350,000 compounds, about 5,500 (1.6%) were called active.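 Rule for the calls: active = significant combined selectivity score with lowered wild-type GFP, culture density cut under 30%, mutant RFP and density less affected; inactive = any of these conditions unmet.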 The list comes from a sample in which actives are over-represented; it also holds similar structures and randomly drawn compounds.

The assay in a line: reduced GFP signal of wild-type E. coli, primary screen, bacterial rRNA inhibitor project, GFP/RFP fluorescence, OD600, single point (AID 720706). Particulars: E. coli WT GFP vs humanized-ribosome RFP mutants, 24 h; GFP signal change (wild-type ribosome): stronger effect = lower value, DMSO median 0, no signal -100; OD600 change: measured here: OD600 growth, DMSO median 0, no signal -100; RFP signal change: measured here: RFP humanized mutant strains, DMSO median 0, no signal -100, concentration not given here.
Consider `Cc1ccc(S(=O)(=O)N2CC(=O)Nc3ccccc32)cc1C`, for which the GFP signal change (wild-type ribosome) was -32.4% (active), the OD600 change is -6.68% and the RFP signal change was determined as 4.37%.

On to `CC1CCCN(c2ccc(C(=O)NCCc3ccccc3)cn2)C1` (stereo not drawn), for which the GFP signal change (wild-type ribosome) was -19.9% (active), the OD600 change is -8.59% and the RFP signal change is 0.765%.

With `COc1ccc(OC)c(-c2csc(NC(=O)C3=NNC(=O)CC3)n2)c1`, the GFP signal change (wild-type ribosome) is -21.6% (inactive), the OD600 change is -29.6% and the RFP signal change is -5.17%.

With `O=C(CSc1nn(-c2ccc(F)cc2)c(=S)s1)NC1CCS(=O)(=O)C1` (stereo not drawn), the GFP signal change (wild-type ribosome) was 9.16% (inactive), the OD600 change was 9.88% and the RFP signal change stood at 20.6%.

`CC(=O)Nc1ccc(NC(=O)CSc2nnnn2-c2ccccc2F)cc1`: the GFP signal change (wild-type ribosome) was 4.89% (inactive), the OD600 change was found to be 2.23% and the RFP signal change is -0.743%.

As for `COc1ccc(C2/C(=C(/O)c3ccccc3)C(=O)C(=O)N2C)c(OC)c1` (stereo not drawn), the GFP signal change (wild-type ribosome) was -2.38% (inactive), the OD600 change is 2.38% and the RFP signal change was -3.31%.

Regarding `COc1ccc(-c2nc(N)ncc2-c2ccc(Cl)cc2)c(O)c1`, the GFP signal change (wild-type ribosome) was -4.3% (inactive), the OD600 change came out at -9.82% and the RFP signal change was 0.567%.

For the compound `CC(C)NC(=O)Nc1ccc2c(c1)CC(=O)N(C)C[C@@H](C)[C@@H](CN(C)C(=O)OC(C)(C)C)O2`, the GFP signal change (wild-type ribosome) was 2.38% (inactive), the OD600 change came to 4.01% and the RFP signal change was 0.746%.

For `COc1ccc(C2=CN(Cc3ccccc3)C(c3ccc(OC)cc3)CC2=O)cc1` (stereo not drawn), the GFP signal change (wild-type ribosome) is -23.8% (inactive), the OD600 change came out at -12.9% and the RFP signal change is 3.14%.

Consider `CN(C)C(=O)[C@H]1[C@H](CO)[C@H]2Cn3c(ccc(-c4ccc(F)cc4)c3=O)[C@H]2N1C(=O)c1ccccn1`, for which the GFP signal change (wild-type ribosome) was 3.15% (inactive), the OD600 change is 9.51% and the RFP signal change was determined as 0.335%.

For `N#CC1=C(N)Oc2cc(N)ccc2C1c1ccccc1` (stereo not drawn), the GFP signal change (wild-type ribosome) was 5.33% (inactive), the OD600 change came to 13.2% and the RFP signal change is 8.27%.

Turning to `COc1ccc(OC)c(NC(=O)CSc2nc(-c3ccccc3)cc(=O)[nH]2)c1`, the GFP signal change (wild-type ribosome) was -0.85% (inactive), the OD600 change was -0.395% and the RFP signal change was -1.33%.

For `O=C(/C=C/c1ccc(Cl)c([N+](=O)[O-])c1)c1ccc(O)cc1`, the GFP signal change (wild-type ribosome) was -26.1% (active), the OD600 change was -2.69% and the RFP signal change worked out at 9.14%.

Turning to `Cc1[nH]n(C)c(=O)c1C(=O)c1c(-c2c(Cl)cccc2Cl)noc1C`, the GFP signal change (wild-type ribosome) was 23.4% (inactive), the OD600 change is 10.3% and the RFP signal change is 1.84%.

As to `COc1ccc(C(=O)NC2CCN(C(=O)Nc3ccc(F)cc3)CC2)cc1`, the GFP signal change (wild-type ribosome) was 3.88% (inactive), the OD600 change was 11.7% and the RFP signal change stood at -0.144%.

For the compound `O=C(Cc1ccc(Cl)cc1)NC1CCS(=O)(=O)C1` (stereo not drawn), the GFP signal change (wild-type ribosome) is -9.2% (inactive), the OD600 change was 1.76% and the RFP signal change stood at 1.96%.

As for `CO[C@@H]1CN(C)C(=O)c2ccc(NS(=O)(=O)c3ccc(Cl)cc3)cc2OC[C@@H](C)N(C)C[C@@H]1C`, the GFP signal change (wild-type ribosome) is -0.718% (inactive), the OD600 change turned out to be 1.84% and the RFP signal change was -0.00025%.

On to `CC(=O)N(C)C[C@@H]1Oc2cc(-c3cccnc3)ccc2S(=O)(=O)N([C@@H](C)CO)C[C@H]1C`, for which the GFP signal change (wild-type ribosome) was 0.257% (inactive), the OD600 change is -3.4% and the RFP signal change was -4.17%.

As for `COc1cccc(CNC(=O)[C@H]2CCCN2C(=O)[C@H]2CCCN2C(=O)c2ccc(F)cc2)c1`, the GFP signal change (wild-type ribosome) is 2.11% (inactive), the OD600 change is 11.4% and the RFP signal change worked out at -3.48%.

Turning to `C[C@H]1CN([C@@H](C)CO)C(=O)c2cc(NC(=O)Nc3ccc4c(c3)OCO4)ccc2O[C@H]1CN(C)S(=O)(=O)c1ccc(F)cc1`, the GFP signal change (wild-type ribosome) was -3.35% (inactive), the OD600 change amounted to -0.035% and the RFP signal change was 3.46%.

Regarding `CN(Cc1ccccc1)C(=O)C1CCCN(c2ncnc3c2nc2n3CCCCC2)C1` (stereo not drawn), the GFP signal change (wild-type ribosome) is -30.8% (active), the OD600 change was -19.4% and the RFP signal change is -2.82%.

`COc1ccccc1OCCNc1cc(N2CCOCC2)ccc1[N+](=O)[O-]`: the GFP signal change (wild-type ribosome) is -27.3% (active), the OD600 change is -18.1% and the RFP signal change came to -0.933%.

`CCOC(=O)C(=Cc1ccccc1)C(=O)c1ccccc1`: the GFP signal change (wild-type ribosome) was -45.9% (active), the OD600 change was -44.3% and the RFP signal change is -8.34%.

In the case of `CC(C)NC(=O)N1[C@H](C(=O)N2CCc3ccccc3C2)[C@@H](CO)[C@@H]2Cn3c(cccc3=O)[C@@H]21`, the GFP signal change (wild-type ribosome) was -0.919% (inactive), the OD600 change was -4.45% and the RFP signal change is -2.12%.

As to `CC(=O)Nc1cccc2c1O[C@@H](CN(C)C(C)=O)[C@@H](C)CN(C)C2=O`, the GFP signal change (wild-type ribosome) is -0.3% (inactive), the OD600 change was 2.46% and the RFP signal change was -0.39%.

For `C[C@@H]1CN([C@@H](C)CO)C(=O)c2cccc(NC(=O)c3cnccn3)c2O[C@H]1CN(C)S(=O)(=O)c1cccs1`, the GFP signal change (wild-type ribosome) is 4.71% (inactive), the OD600 change was 6.99% and the RFP signal change is -1.1%.

`CS(=O)(=O)N(CC(=O)N1CCc2ccccc2C1)c1ccc(Br)cc1`: the GFP signal change (wild-type ribosome) is -22.4% (active), the OD600 change was -11% and the RFP signal change was determined as 0.676%.

For the compound `COCC#Cc1ccc2c(c1)O[C@H](CN(C)C(=O)CC1CC1)[C@@H](C)CN([C@@H](C)CO)S2(=O)=O`, the GFP signal change (wild-type ribosome) is 1.22% (inactive), the OD600 change was found to be 3.88% and the RFP signal change is -1.84%.

As to `C[C@@H]1CN([C@H](C)CO)C(=O)c2cc(NC(=O)Nc3ccccc3)ccc2O[C@@H](C)CCCCO[C@@H]1CN(C)S(=O)(=O)c1ccc(F)cc1`, the GFP signal change (wild-type ribosome) is 1.72% (inactive), the OD600 change was -2.21% and the RFP signal change was -3.62%.

As to `COc1ccc(CN(C)C[C@@H]2Oc3ccc(NS(=O)(=O)c4cn(C)cn4)cc3C(=O)N([C@@H](C)CO)C[C@@H]2C)cc1`, the GFP signal change (wild-type ribosome) is 2.98% (inactive), the OD600 change is 9.11% and the RFP signal change came out at -0.744%.

With `CCc1noc(C)c1C(=O)OCC(=O)c1ccc(NC(=O)CC(C)C)cc1`, the GFP signal change (wild-type ribosome) was -6.83% (inactive), the OD600 change was -38.8% and the RFP signal change amounted to 4.13%.
